A selection: hits, their analogues and other compounds. The true share with any hit is near 28%.
CYP2C19 activ – activators of human cytochrome P450 2C19; P33261; recombinant CYP2C19, luciferin-H EGE luminescence; stronger effect = higher value; 0 = fully inhibited enzyme, 1 = untreated enzyme; activation factor at 5 µM; 96,000 tested, under 10 active; AID 1025;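 active means activation factor of at least 2 at 5 µM in the primary screen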;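 further: 0 = wells with 2.5 mM tranylcypromine and 1 = vehicle-only wells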
CYP2C9 activ – activators of human CYP2C9 | recombinant CYP2C9, luciferin-H conversion, luminescence; stronger effect = higher value; factor 1 = untreated enzyme, 0 = blocked | activation factor at 5 µM | hit rate 1.4% among 96,000 | AID 1024 | P11712;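 active means activation factor of 2 or more for CYP2C9 at a 5 µM dose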;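 further: 0 = sulfaphenazole-blocked wells and 1 = vehicle-only wells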
Target sequence (P11712 whole entry, looked up): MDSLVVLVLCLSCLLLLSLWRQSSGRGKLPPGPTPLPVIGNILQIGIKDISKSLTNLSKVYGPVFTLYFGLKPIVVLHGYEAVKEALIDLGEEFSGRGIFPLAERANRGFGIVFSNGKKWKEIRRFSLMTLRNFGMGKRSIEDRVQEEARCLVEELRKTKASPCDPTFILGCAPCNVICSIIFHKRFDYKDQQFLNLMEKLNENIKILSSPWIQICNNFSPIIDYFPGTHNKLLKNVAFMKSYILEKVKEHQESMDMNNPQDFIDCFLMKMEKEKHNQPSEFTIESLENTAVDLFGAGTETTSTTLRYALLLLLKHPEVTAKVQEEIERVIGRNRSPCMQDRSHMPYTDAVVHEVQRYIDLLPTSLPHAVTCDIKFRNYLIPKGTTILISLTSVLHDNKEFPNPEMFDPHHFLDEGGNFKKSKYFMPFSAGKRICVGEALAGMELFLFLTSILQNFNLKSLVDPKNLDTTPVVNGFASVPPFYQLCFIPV
Mac1 fbg enh – increases human CD11b/CD18 adhesion to fibrinogen; activation, % at 10 µM; P05107+P11215; hit rate 0.07% among 93,000; K562 CD11b/CD18 adhesion to fibrinogen, ATPlite luminescence; AID 1499;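 active means 10 µM primary screen giving 50% or more activity, confirmed by 40% or more on retest at that dose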
CD11b adhes inh – blocks human CD11b/CD18 adhesion to fibrinogen; K562 CD11b/CD18 adhesion to fibrinogen, ATPlite luminescence; Mn2+ added to activate the integrin; hit rate 0.54% among 93,000; P05107+P11215; inhibition, % at 10 µM;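 active means primary inhibition of 50% or more at 10 µM, then 40% or more on retest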
CYP2C9 inhib – blocks human cytochrome P450 2C9. P11712. CYP2C9 Supersomes, luciferin-H conversion, luminescence. inhibition, % at 5 µM. hit rate 20% among 96,000. AID 777;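 active means blocking of liver enzyme CYP2C9 beyond about 50% at 5 µM, limit read from the data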
CYP2C19 inhib – human CYP2C19 inhibition. inhibition, % at 5 µM. P33261. CYP2C19 Supersomes, luciferin-H EGE luminescence, 30 min. hit rate 21% among 96,000;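 active means CYP2C19 inhibition above a set limit at 5 µM in the primary screen, cut at about 50% in these data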;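 further: plate controls were negative control wells for no effect and 2.5 mM tranylcypromine positive control for full effect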
The depositor's hits bear a star; . = no result shown.

SMILES	CYP2C19 activ	CYP2C9 activ	Mac1 fbg enh	CD11b adhes inh	CYP2C9 inhib	CYP2C19 inhib
CC1CN(Cc2ccc(Cl)cc2Cl)CC(C)O1 (configuration not stated)	0.5	0.9	0	-15	15	54*
O=C(Nc1nccs1)c1ccc2c(=O)n3c(nc2c1)CCCCC3	.	.	-3	0	.	.
CCOC(=O)c1c(C=O)c(C)n(Cc2ccccc2)c1C	0.5	0.3	-1	5	70*	49
O=C(Nc1ccccc1)N(Cc1ccccc1)C1=NCCS1	0.9	0.4	-2	0	56*	12
Cc1cccc(NS(=O)(=O)c2cccs2)c1	0.1	0.8	-2	0	20	93*
Cc1ccc2c(c1)N(CCC(=O)NCCN1CCOCC1)C(=O)CO2	1.1	1	-5	-4	0	-5
CC(C)Cn1c(SCc2nc3ccccc3c(=O)[nH]2)nc2ccccc2c1=O	0.4	0.2	.	.	80*	55*
O=S(=O)(NC1CC2CCC1C2)c1ccc2c(c1)OCCO2 (configuration not stated)	0	0.2	0	39	78*	97*
CCOc1cc(-c2c(C)c(CC)nc(N)c2C#N)ccc1O	0.4	0.8	-2	-6	23	63*
O=C(c1ccc2c(c1)OCCO2)C1CCN(S(=O)(=O)c2ccccc2F)CC1	0.6	1.1	.	.	-10	40
C=CCn1c(-c2csc(-c3ccc(Cl)cc3)n2)n[nH]c1=S	0.2	0.9	18	-2	8	81*
COc1ccc(OCCC(=O)NCc2ccccc2)cc1	0.5	1	-2	-29	-3	51*
COc1ccc(OC)c(/C(O)=C/C(=O)C(=O)Nc2ccccc2OC)c1	1	1.1	1	-17	-14	4
O=C1OCCC1Sc1nc2ccccc2n1-c1ccccc1 (configuration not stated)	0.3	0.3	1	5	66*	69*
COc1ccc(C(=O)CSc2nnc(CNc3ccc(C)cc3C)n2Cc2ccco2)cc1	0.1	0.4	-2	9	57*	88*
CN(CCCNC(=O)c1cn(C)c2ccc(S(=O)(=O)N(C)C)cc2c1=O)c1ccccc1	0.8	0.4	4	11	60*	23
COc1cc2cc(C(c3nnnn3C(C)(C)C)N3CCC(C)CC3)c(=O)[nH]c2cc1OC (configuration not stated)	0.8	0.7	-2	-4	33	15
COC(=O)N/N=C(\C)c1ccccc1Br	0.7	1.1	.	.	-5	29
CN(C)S(=O)(=O)N1CCN(C(=O)N(c2ccccc2)c2ccccc2)CC1	0.9	0.7	20	-21	33	13
COCc1c(Br)c(C)nc(OCC(=O)N/N=C/c2cc(C)n(-c3ccc([N+](=O)[O-])cc3)c2C)c1C#N	.	.	35	-16	.	.
CCN(CC)C(=O)c1sc(NC(=O)Cc2cccs2)c(C#N)c1C	0.7	0.6	-4	-17	43	33
CCN(CC)S(=O)(=O)c1cccc(-c2nnc(SCc3nnc(-c4ccccc4)o3)n2C)c1	0.1	0.5	-2	-10	55*	88*
COC(=O)C1=C(C)OC(N)=C(C#N)C1c1cc(C)sc1C (configuration not stated)	0.1	0.7	5	-23	28	88*
N#Cc1cccc(NC(=O)CSc2ccccc2)c1	0.7	0.8	-2	2	24	34
Cc1cccc(C(C)C)c1NC(=O)c1ccc(CN(c2ccccc2)S(=O)(=O)c2ccccc2)cc1	.	.	6	9	.	.
SMILES	CYP2C19 activ	CYP2C9 activ	Mac1 fbg enh	CD11b adhes inh	CYP2C9 inhib	CYP2C19 inhib
CCOC(=O)c1cc(CC)sc1NC(=O)Cc1ccsc1	1	0.9	-4	-4	14	3
COc1ccc(-c2cc(-c3c(O)c(OC)c4occc4c3OC)[nH]n2)cc1	0.3	0.1	-3	13	90*	70*
Cc1ccc2nc(-c3ccco3)c(Nc3ccccc3)n2c1	.	.	0	-2	.	.
Cc1ccccc1NC(=O)C(C#N)Cc1cccnc1 (configuration not stated)	0.8	0.9	-6	-16	11	23
Cc1nc(SCC(=O)N(C)Cc2ccco2)c2c(C)c(C)sc2n1	0.3	0.1	2	-14	88*	68*
Cc1c(-c2ccccc2)[n+](=O)c(-c2ccco2)c(C)n1[O-]	0.1	1	1	-27	-4	87*
